Source: PubChem BioAssay AID1220 (Sanford-Burnham Center for Chemical Genomics, 2008)
The campaign covered roughly 190,000 compounds. About 1,300 (0.68%) were called active. The sample as a whole holds a higher share of actives than the screen did. Unmarked numbers belong to inactive results. Rule as the data show it: active = inhibition above about 50%; inactive = the rest.

These compounds were tested against Mannose-6-phosphate isomerase (Homo sapiens) (UniProt P34949) (assay: MPI inhibition at elevated mannose 6-phosphate – biochemical, fluorescence intensity, high mannose 6-phosphate, primary screen (AID 1220)). Settings: recombinant PMI enzyme, coupled fluorescence intensity; at 20 µM; hits give high values.
Mannose-6-phosphate isomerase (Homo sapiens), sequence (P34949 whole entry, looked up): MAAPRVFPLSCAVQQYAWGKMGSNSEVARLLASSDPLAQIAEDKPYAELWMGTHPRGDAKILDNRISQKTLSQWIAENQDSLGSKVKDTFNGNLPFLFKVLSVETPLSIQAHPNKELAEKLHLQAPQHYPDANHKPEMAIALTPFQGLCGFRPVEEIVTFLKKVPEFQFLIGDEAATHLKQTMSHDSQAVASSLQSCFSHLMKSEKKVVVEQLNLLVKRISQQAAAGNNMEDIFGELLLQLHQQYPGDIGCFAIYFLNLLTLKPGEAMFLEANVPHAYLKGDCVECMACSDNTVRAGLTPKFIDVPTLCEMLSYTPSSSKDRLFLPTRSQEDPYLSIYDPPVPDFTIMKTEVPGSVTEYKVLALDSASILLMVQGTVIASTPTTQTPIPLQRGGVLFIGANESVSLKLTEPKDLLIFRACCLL
Work on COc1ccc(CCC(=O)N2CC(C)OC(C)C2)cc1 (centres undefined) yielded an inhibition of 5.2%.
CC1Oc2ccccc2N(CC(=O)NCc2cccs2)C1=O (centres undefined) showed an inhibition of 5.4%.
Compound Cc1cc(NC(=O)CCCC(=O)NCc2cccs2)no1 has an inhibition of 3.8%.
O=S(=O)(NCc1ccc2c(c1)OCO2)c1cccc(S(=O)(=O)N2CCOCC2)c1 was tested, and the inhibition was 52.5% (active).
CN1CCN(CC(=O)Nc2ccccc2[N+](=O)[O-])CC1 gave an inhibition of -2.9%.
With Cc1oc2c(c1C(=O)N1CCC(C)CC1)C(=O)c1ccccc1C2=O the inhibition was 54.7% (active).
For Cc1cccc(C)c1NC(=O)CSc1nnc(-c2cccnc2)o1, the inhibition was 5.5%.
With COc1ccc(CN=Cc2c(C(F)(F)F)[nH][nH]c2=O)cc1 the inhibition was -0.7%.
For CC(C)CCNC(=S)Nc1ccccc1F, the inhibition was -14.2%.
For O=C(O)CSCC(=O)Nc1ccc(Cl)cc1C(F)(F)F, the inhibition was -0.6%.
CCOC(=O)C1Sc2[nH]c(=O)sc2C(c2ccc(Cl)cc2)C1C(=O)OCC (centres undefined) gave an inhibition of -88.8%.
Cc1ccc(C2NC(=O)NC(O)(C(F)(F)F)C2C(=O)c2ccccc2)o1 (centres undefined) gave an inhibition of -19.5%.
S=C(Nc1ccc2c(c1)OCCO2)Nc1ccc2c(c1)OCO2 was tested, and the inhibition was 62.7% (active).
Compound COc1ccccc1NC(=O)NCC(c1ccco1)N1CCCCC1 (centres undefined) has an inhibition of 0.2%.
Work on Cc1cccc(N2CCN(C(=S)Nc3ccc4nc(N5CCN(C)CC5)cc(C)c4c3)CC2C)c1 (centres undefined) yielded an inhibition of 17.5%.
Work on COc1ccc(-n2c(Cn3c(=O)sc4ccccc43)nnc2SCC(=O)N2CCCC2)cc1 yielded an inhibition of -4.6%.
In the case of CC1=CC(=O)C=C(C)C1=NOc1ccc([N+](=O)[O-])cc1, the inhibition is reported as 53.2% (active).
With Cc1cc(/C=C2\SC(N)=NC2=O)c(C)n1-c1ccc(F)cc1 the inhibition was 32.4%.
CCCCCCNC(=O)Nc1ccccc1 showed an inhibition of 0.8%.
COc1ccc(N2CCN(c3nc4ccc(C)cn4c(=O)c3C=O)CC2)cc1 was tested, and the inhibition was 56.9% (active).
CCN(CC)c1ccc(/C=N/N2CCN(Cc3ccccc3)CC2)c(O)c1 was tested, and the inhibition was 53% (active).
Compound Cc1cc(NC(=O)COC(=O)CCCOc2ccc(Cl)cc2C)no1 has an inhibition of 4.5%.
Work on C=CCn1c(COc2ccccc2F)nnc1SCC(=O)NC(=O)NCc1ccco1 yielded an inhibition of -4%.
In the case of CCCN1C(=O)/C(=C\C=C2/C=CN(CC)c3ccccc32)SC1=S, the inhibition is reported as 65.3% (active).
In the case of O=C1CN(C(=O)c2ccccc2)c2ccccc2N1, the inhibition is reported as 6.5%.
With CN(c1ncc(C(F)(F)F)cc1Cl)N1C(=O)c2cccc([N+](=O)[O-])c2C1=O the inhibition was 6.1%.
O=[N+]([O-])c1ccc(Oc2ccc(F)cc2Br)c2ccncc12 was tested, and the inhibition was 50% (active).
For COc1ccc(C(=O)OCC(=O)c2ccc(C3CCCCC3)cc2)cc1, the inhibition was 9.2%.
NC(=O)C1CCN(c2ncccc2[N+](=O)[O-])CC1 gave an inhibition of -3.3%.
Work on Cc1ccc(C(=O)Nc2ccc(C(=O)N/N=C/c3c[nH]c4ccccc34)cc2)cc1 yielded an inhibition of 11.4%.
CC(C)C(c1nnnn1Cc1ccc(F)cc1)N1CCSCC1 (centres undefined) gave an inhibition of 4.6%.
In the case of Cc1[nH]nc2ncc(C(=O)c3cc(F)ccc3O)cc12, the inhibition is reported as -5.1%.
In the case of Cn1c(CN2CCCC2)nc2cc(NC(=O)c3cccs3)ccc21, the inhibition is reported as -21.8%.
Work on O=C(Cn1cncn1)NCCC(c1ccccc1)c1ccccc1 yielded an inhibition of 5.2%.
COc1cc(CN2CCN(c3ccccc3F)CC2)cc(OC)c1O showed an inhibition of 24.9%.
In the case of O=c1oc(-c2ccccc2NS(=O)(=O)c2ccccc2)nc2ccccc12, the inhibition is reported as -2.5%.
Work on Cn1ccc2c([N+](=O)[O-])cccc2c1=O yielded an inhibition of 23.6%.
CCC(NC(=O)CCc1ccccc1)c1ccccc1 (centres undefined) gave an inhibition of 0.5%.
Work on CC1=C(C#N)c2nc(N)c(C#N)c(C)c2/C1=C\c1ccc(-c2ccccc2C(=O)O)o1 yielded an inhibition of 10.6%.
In the case of CCOC(=O)C1CCCN(c2cc(NCCCO)c([N+](=O)[O-])c3nonc23)C1 (centres undefined), the inhibition is reported as 55.2% (active).
Oc1ccc(-c2cn3c(n2)SCC3)cc1 showed an inhibition of -10.9%.
In the case of COc1ccc(OC)c(NC(=O)Nc2ccccc2C)c1, the inhibition is reported as 1.9%.
With O=C1c2cccc3c(O)ccc(c23)C(=O)N1Cc1ccco1 the inhibition was 64.3% (active).
For CN(C)CC/C=C1/c2ccccc2Sc2c(O)cc(Cl)cc21, the inhibition was 50% (active).
For CCCC(=O)NC(c1ccc(OC)c(OC)c1)c1c(O)ccc2ccccc12 (centres undefined), the inhibition was 23.2%.
In the case of O=C(Nc1cccc2nsnc12)c1ccc(-c2ccc(Br)cc2)o1, the inhibition is reported as 50.3% (active).
In the case of CCN(CC)c1ccc2ccc(=O)oc2c1, the inhibition is reported as 3.8%.
With N#C/C(=C\c1cn(CCOc2ccccc2)c2ccccc12)C(=O)NCc1ccco1 the inhibition was -1.2%.
Work on Cc1ccc(-n2c(C)c3c(C)nnc(C)c3c2C)cc1N yielded an inhibition of 44.2%.
In the case of COC(=O)c1oc2ccccc2c1NC(=O)CN1CCCC1, the inhibition is reported as 6.8%.
With Cc1c(NC(=O)CN2CCN(c3ccc(O)cc3)CC2)c(=O)n(-c2ccccc2)n1C the inhibition was 53% (active).
With CC(C)N(C(=O)CSc1nnc(CNc2ccc(F)cc2)o1)C(C)C the inhibition was 17%.
Work on COc1ccc(CN2CCc3cc(OC)c(OC)cc3C2)cc1O yielded an inhibition of 4.1%.
With O=C1C2C3C=CC(C3)C2C(=O)N1CNc1ccccc1 (centres undefined) the inhibition was -1%.
For O=C(CNc1cccc2ccccc12)c1ccc([N+](=O)[O-])cc1, the inhibition was 57.5% (active).
C#CCNC(=O)C1=C[C@@H](c2ccc(C(F)(F)F)cc2)C[C@@H](OCCCCO)O1 gave an inhibition of 38.5%.
In the case of CCOC(=O)C1CCN(S(=O)(=O)c2ccc(C(=O)OC)cc2)CC1, the inhibition is reported as -3.3%.
For COc1ccc(N2CSC3=C(C#N)C(c4cc(OC)ccc4OC)CC(=O)N3C2)c(OC)c1 (centres undefined), the inhibition was 55.5% (active).
Compound CC(=O)NCC(=O)N(C)C(C(=O)Nc1ccc2c(c1)OCCO2)c1ccc(C)cc1 (centres undefined) has an inhibition of 5.2%.
For O=C1S/C(=C\c2ccc(N3CCOCC3)o2)C(=O)N1Cc1ccc(F)cc1, the inhibition was 57.3% (active).
CCOc1cc(C(c2c(C)[nH][nH]c2=O)c2c(C)[nH][nH]c2=O)ccc1O showed an inhibition of 49.7%.
Cc1nnc(N/N=C/c2c(Cl)cccc2Cl)n1N was tested, and the inhibition was 32.3%.
Compound COCc1c(C(=O)N/N=C/c2cccc3ccccc23)nnn1-c1nonc1N has an inhibition of -11.8%.
CC(C(=O)NC1CCCC1)N(Cc1ccco1)C(=O)c1snc(C(=O)NC2CCCC2)c1N (centres undefined) was tested, and the inhibition was 4%.
Work on O=C1CC(=O)C(n2cncn2)C(c2ccc(Cl)cc2Cl)C1 (centres undefined) yielded an inhibition of 14.4%.
Compound CCOC(=O)Cn1cc(/C=C/[N+](=O)[O-])c2ccccc21 has an inhibition of 8.7%.
Work on COc1ccc(NC(=O)CN2CCN(CC(=O)Nc3ccc4c(c3)OCO4)CC2)cc1 yielded an inhibition of 0.8%.
CCN(CC(=O)Nc1ccc2c(c1)OCCO2)CC(=O)Nc1ccc2c(c1)OCO2 gave an inhibition of 5.7%.
With CCNc1ccc(C(=O)OCC)cc1NC(=O)c1cccc(S(=O)(=O)N2CCOCC2)c1 the inhibition was 8.8%.
CN(c1ccc(OCC(=O)OCC(=O)NC2CCCC2)cc1)S(=O)(=O)c1ccc2ccccc2c1 was tested, and the inhibition was 23.5%.
For c1ccc(COc2cccc(CNn3cnnc3)c2)cc1, the inhibition was 0.5%.
Compound COc1cc(OC)c(C2CC(=O)N3CN(c4ccccc4)CSC3=C2C#N)cc1OC (centres undefined) has an inhibition of 31.4%.
In the case of O=C(O)c1cc(Cl)c(Cl)cc1C(=O)Nc1cccc2cccnc12, the inhibition is reported as 46%.
With CCOC(=O)N1CCN(c2c(NCC3CCN(Cc4cccc(C)c4)CC3)c(=O)c2=O)CC1 the inhibition was 8.2%.
O=Cc1ccc(-n2cc(C=O)c3ccccc32)cc1 was tested, and the inhibition was -5.3%.
With COc1cc(Br)c(S(=O)(=O)Nc2c(C)n(C)n(-c3ccccc3)c2=O)cc1OC the inhibition was -1.6%.
Work on CCc1ccccc1NC1Nc2cc(C)nn2S1 (centres undefined) yielded an inhibition of 27.6%.
CN1CCN(C(=O)c2cc(-c3ccco3)on2)CC1 gave an inhibition of -11%.
Work on COc1ccc(C2C3=C(Nc4ncnn42)c2ccccc2CC3)cc1OC (centres undefined) yielded an inhibition of 38.6%.
With CC(C)C(=O)NC(c1cccc([N+](=O)[O-])c1)c1c(O)ccc2ccccc12 (centres undefined) the inhibition was 26.6%.
Compound CCC(=O)NC(NC(=S)Nc1cccc2cccnc12)C(Cl)(Cl)Cl (centres undefined) has an inhibition of 37.8%.
COc1ccccc1NC1=C(NC(C)=O)C(=O)c2ccccc2C1=O was tested, and the inhibition was 60.1% (active).
Oc1ccc(NCc2ccccc2OCc2ccccc2)cc1 gave an inhibition of 47.7%.
Work on CCC(C)C(=O)N1c2ccccc2C(=C2SC(C(=O)OC)=C(C(=O)OC)S2)C(=S)C1(C)C (centres undefined) yielded an inhibition of 48.7%.
Work on CCOc1ccccc1NC(=S)NCC1CCCO1 (centres undefined) yielded an inhibition of -3.2%.
With Cn1c(SCC(=O)c2ccc3c(c2)OCO3)nnc1C1COc2ccccc2O1 (centres undefined) the inhibition was 1.3%.
COc1ccc(OC)c2c1CCC2=O gave an inhibition of -2.6%.
With COc1cc(C2=NOC(C(=O)N3CCCCCC3)C2)cc(OC)c1OC (centres undefined) the inhibition was -5.6%.
In the case of COc1ccc2nc(SC)c(C#N)cc2c1, the inhibition is reported as 52.1% (active).
CCOc1cccc(C2c3c(oc4cc(C)c(C)cc4c3=O)C(=O)N2CCCN(C)C)c1 (centres undefined) showed an inhibition of -0.5%.
Cc1ccc(Cl)cc1NC(=O)C1CCCN(S(=O)(=O)c2c(C)noc2C)C1 (centres undefined) was tested, and the inhibition was 50.2% (active).
O=C(CSc1nnc(COc2ccccc2)n1Cc1ccco1)NCc1ccco1 showed an inhibition of 2.2%.
Work on Cc1ccc(NC(=O)CN(C)S(=O)(=O)c2cccc3cccnc23)cc1 yielded an inhibition of 15.3%.
Compound O=C(O)COc1ccc(/C=N/n2cnc3scc(-c4cccs4)c3c2=O)cc1 has an inhibition of -8.8%.
